Data taken from ChEMBL document CHEMBL4513141, “CO-ADD screening of NIH (USA) - Clinical Collection” (2021).
Entries with a potency or affinity are not part of this list.

What was measured:
Klebsiella pneumoniae = conditions: Concentration 20 uM; ASSAY_TEST Inhibition of Bacterial Growth; detection method Absorption (OD600); MEDIA CAMHB; plate type 384well; NBS; CORNING #3640; time 18 hr
Candida albicans = conditions: 20 µM
Cryptococcus neoformans = conditions: Concentration 20 uM; ASSAY_TEST Inhibition of Fungal Growth; detection method Resazurin; Absorption (OD600-OD570); plate type 384well; NBS; CORNING #3640

Row | SMILES | Inhibition (Klebsiella pneumoniae) [%] | Inhibition (Candida albicans) [%] | Inhibition (Cryptococcus neoformans) [%]
1 | CC1CCC[C@H](O)CCCCCc2cc(O)cc(O)c2C(=O)O1 (some centres not stated) | 3.64 | 2.99 | -2.51
2 | Cl.O=C1CC[C@@]2(O)[C@H]3Cc4ccc(O)c5c4[C@@]2(CCN3CC2CC2)[C@H]1O5 [NALTREXONE HYDROCHLORIDE] | 13 | 3.06 | 0.92
3 | CCOC(=O)C1=C(COCCN)NC(C)=C(C(=O)OC)C1c1ccccc1Cl (configuration not stated) [AMLODIPINE] | 0.34 | 4.94 | -10.38
4 | CNCCC(Oc1ccc(C(F)(F)F)cc1)c1ccccc1.Cl (configuration not stated) [FLUOXETINE HYDROCHLORIDE] | 3.44 | 1.79 | -8.4
